# This is part of a sample that, as a whole, favours compounds with a hit. Of some 79,000 tested, about 15% had one in any assay. Unmarked numbers belong to inactive results. Activity calls are given as the source filed them. Cut-off read from the data, not from the text of the source: active = growth inhibition above about 70%; inactive = the rest.
# Legend:
# [1] = NCI Yeast Anticancer Drug Screen. Data for the rad50 strain (AID 155);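 note: 0% = growth of vehicle-only cultures of the same strain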; settings: S. cerevisiae rad50 strain growth inhibition, stronger effect = higher value
# In short: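 Inhibition values express reduced yeast growth in compound-treated cultures relative to vehicle-treated controls.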
# [2] = NCI Yeast Anticancer Drug Screen. Data for the mec2-1 strain (AID 157); settings: S. cerevisiae mec2-1 strain, stronger effect = higher value
# In short: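 Each compound was tested on mec2-1 yeast, a strain altered in DNA damage repair or cell cycle control. Growth inhibition is reported relative to vehicle.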
# [3] = NCI Yeast Anticancer Drug Screen. Data for the sgs1 mgt1 strain (AID 161);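 note: 0% = growth of cultures given vehicle only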; settings: S. cerevisiae sgs1 mgt1 strain, stronger effect = higher value
# In short: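 Test agents were incubated with a DNA-repair-mutant yeast strain. Growth was then read and compared against vehicle-treated controls.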
# [4] = NCI Yeast Anticancer Drug Screen. Data for the cln2 rad14 strain (AID 165);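 note: 0% = growth equal to vehicle treated cultures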; settings: S. cerevisiae cln2 rad14 strain, stronger effect = higher value
# In short: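 Test compounds were added to cln2 rad14 yeast cultures; inhibition of growth was then determined by comparison with vehicle treatment.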
# [5] = NCI Yeast Anticancer Drug Screen. Data for the bub3 strain (AID 167); settings: S. cerevisiae bub3 mutant strain, stronger effect = higher value
# In short: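 Steps: expose the mutant yeast strain to compound; grow alongside vehicle-treated cultures; measure growth; express inhibition against the vehicle cultures.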
# [6] = NCI Yeast Anticancer Drug Screen. Data for the mlh1 rad18 strain (AID 175); settings: S. cerevisiae mlh1 rad18 strain growth inhibition, stronger effect = higher value
# In short: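 Inhibition values reflect reduced growth of mutant yeast versus vehicle-treated controls following compound exposure; the mutations affect DNA damage repair.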
# [7] = at 5.0 µM (retest, dose inferred, filed as 0.5)
# [8] = at 50.0 µM (retest, dose inferred, filed as 5.0)
SMILES,"growth inhibition [1, 7]","growth inhibition [1, 8]",growth inhibition ([1]; at 50.0 µM),"growth inhibition [2, 7]","growth inhibition [2, 8]",growth inhibition ([2]; at 50.0 µM),"growth inhibition [3, 7]","growth inhibition [3, 8]",growth inhibition ([3]; at 50.0 µM),"growth inhibition [4, 7]","growth inhibition [4, 8]",growth inhibition ([4]; at 50.0 µM),"growth inhibition [5, 7]","growth inhibition [5, 8]",growth inhibition ([5]; at 50.0 µM),"growth inhibition [6, 7]","growth inhibition [6, 8]",growth inhibition ([6]; at 50.0 µM)
O=C1C=CC(=O)N1c1cccc([N+](=O)[O-])c1,78% (active),99% (active),99.6% (active),95% (active),100% (active),99.7% (active),93% (active),99% (active),99.5% (active),84% (active),99% (active),99.7% (active),99% (active),99% (active),99.3% (active),91% (active),99% (active),99.5% (active)
N#Cc1cc([N+](=O)[O-])ccc1NC(=O)/C(=N/N)C(C(=O)c1ccc(Cl)c(Cl)c1)C1OC(=O)c2ccccc21 (stereo not drawn),23%,23%,91.8% (active),11%,11%,92.2% (active),18%,18%,91.2% (active),1%,1%,90.2% (active),11%,11%,92.4% (active),5%,5%,92% (active)
CCCCCCCCCCCCCCCCCCOS(=O)(=O)O (tested in a mixture with another compound),1%,63%,56.4%,-35%,76% (active),56.6%,-12%,60%,68.7%,-30%,49%,42.5%,-31%,77% (active),67.5%,-27%,80% (active),57.5%
CC(=O)SC(C[N+](=O)[O-])c1ccc2c(c1)OCO2 (stereo not drawn),55%,91% (active),91% (active),69%,100% (active),93% (active),53%,99% (active),93.5% (active),44%,57%,91.3% (active),63%,96% (active),92.5% (active),59%,97% (active),90.3% (active)
Cc1cc(Cl)nc2ccc(Cc3ccc4nc(Cl)cc(C)c4c3)cc12,4%,27%,15.1%,15%,5%,2.45%,7%,7%,-19.6%,3%,13%,15.4%,8%,13%,23.4%,0%,12%,37.8%
COC(=O)c1ccc(C)cc1C1CN=NC12Cc1cc(C)ccc1C2=O (stereo not drawn),10%,50%,5.35%,8%,44%,19.6%,5%,67%,68.6%,6%,44%,37.2%,6%,73% (active),46.1%,13%,65%,65%

# Reference: PubChem BioAssay (NCI)
